Laboratory results taken from PubChem BioAssay AID1159580 (chemical genetic matrix, 2015).
“And” between values parts separate entries of the source, which are not always exact repeats. Identical values can stand only once. Screen size: about 5,500 compounds; about 2,000 (36%) were called active. Roughly 18% stayed inconclusive and do not appear here. Some of the results follow. Unmarked numbers belong to inactive results. Cut-off read from the data, not from the text of the source: active = normalized growth mostly below about 0.91 (no sharp cut-off); inconclusive = no clear call, values can overlap the other calls; inactive = mostly above about 0.92.

Experiment: chemical genetic growth profiling, strain panel (AID 1159580);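 note: tested at 20 µM; growth read once vehicle control cultures reached saturation at 30 °C; 1 = growth at the plate median or of vehicle wells; lower values mean less growth of the strain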
Conditions: growth OD
[1] = S. cerevisiae deletion strains, locus YAL013W, strain DEP1, active compounds read low
[2] = S. cerevisiae deletion strains, locus YBR229C, strain ROT2, active compounds read low
[3] = S. cerevisiae deletion strains, locus YCL061C, strain MRC1, active compounds read low
[4] = S. cerevisiae deletion strains, locus YDL101C, strain DUN1, active compounds read low
[5] = S. cerevisiae deletion strains, locus YDR150W, strain NUM1, active compounds read low
[6] = S. cerevisiae deletion strains, locus YEL061C, strain CIN8, active compounds read low
[7] = S. cerevisiae deletion strains, locus YGR078C, strain PAC10, active compounds read low
[8] = S. cerevisiae deletion strains, locus YHR030C, strain SLT2, active compounds read low
[9] = S. cerevisiae deletion strains, locus YHR087W, strain rtc3, active compounds read low
[10] = S. cerevisiae deletion strains, locus YJR043C, strain POL32, active compounds read low
[11] = S. cerevisiae deletion strains, locus YJR075W, strain HOC1, active compounds read low
[12] = S. cerevisiae deletion strains, locus YLR039C, strain RIC1, active compounds read low
[13] = S. cerevisiae deletion strains, locus YLR058C, strain SHM2 (second series), active compounds read low
[14] = S. cerevisiae deletion strains, locus YLR085C, strain ARP6, active compounds read low
[15] = S. cerevisiae deletion strains, locus YLR262C, strain YPT6, active compounds read low
[16] = S. cerevisiae deletion strains, locus YML094W, strain GIM5, active compounds read low
[17] = S. cerevisiae deletion strains, locus YMR219W, strain ESC1, active compounds read low
[18] = S. cerevisiae deletion strains, locus YMR263W, strain SAP30, active compounds read low
[19] = S. cerevisiae deletion strains, locus YNL153C, strain GIM3, active compounds read low
[20] = S. cerevisiae deletion strains, locus YNL298W, strain CLA4 (second series), active compounds read low
[21] = S. cerevisiae deletion strains, locus YNL322C, strain KRE1, active compounds read low
[22] = S. cerevisiae deletion strains, locus YNR030W, strain Alg12, active compounds read low
[23] = S. cerevisiae deletion strains, locus YPL055C, strain LGE1, active compounds read low
[24] = S. cerevisiae deletion strains, locus YPL241C, strain CIN2, active compounds read low
[25] = S. cerevisiae deletion strains, locus YPR135W, strain CTF4, active compounds read low
[26] = S. cerevisiae deletion strains, locus YMR307W, strain GAS1, active compounds read low
[27] = S. cerevisiae strains, strain wild type, active compounds read low

Fc1cccc(Cl)c1CSc1nncn1-c1ccc(OCc2ccccc2)cc1
normalized growth [1]: 0.976
normalized growth (S. cerevisiae deletion strains, locus YAR019C, strain CDC15, active compounds read low): 0.991
normalized growth (S. cerevisiae deletion strains, locus YBL105C, strain PKC1, active compounds read low): 1.01
normalized growth (S. cerevisiae deletion strains, locus YBR135W, strain CKS1, active compounds read low): 1
normalized growth (S. cerevisiae deletion strains, locus YBR136W, strain MEC1, active compounds read low): 1
normalized growth (S. cerevisiae deletion strains, locus YBR160W, strain CDC28, active compounds read low): 1.01
normalized growth [2]: 0.991
normalized growth [3]: 0.968
normalized growth (S. cerevisiae deletion strains, locus YDL017W, strain CDC7, active compounds read low): 1.01
normalized growth (S. cerevisiae deletion strains, locus YDL028C, strain MPS1, active compounds read low): 1
normalized growth [4]: 0.997 and 0.986
normalized growth (S. cerevisiae deletion strains, locus YDL108W, strain KIN28, active compounds read low): 1
normalized growth (S. cerevisiae deletion strains, locus YDL132W, strain cdc53, active compounds read low): 0.994
normalized growth (S. cerevisiae deletion strains, locus YDL214C, strain PRR2, active compounds read low): 0.97
normalized growth (S. cerevisiae deletion strains, locus YDR052C, strain DBF4, active compounds read low): 0.996
normalized growth (S. cerevisiae deletion strains, locus YDR054C, strain cdc34, active compounds read low): 1.01
normalized growth [5]: 0.909
normalized growth (S. cerevisiae deletion strains, locus YDR226W, strain ADK1, active compounds read low): 0.999
normalized growth (S. cerevisiae deletion strains, locus YDR477W, strain SNF1, active compounds read low): 0.983
normalized growth [6]: 0.956
normalized growth (S. cerevisiae deletion strains, locus YER123W, strain YCK3, active compounds read low): 0.958
normalized growth (S. cerevisiae deletion strains, locus YER133W, strain GLC7, active compounds read low): 0.974
normalized growth (S. cerevisiae deletion strains, locus YFL009W, strain cdc4, active compounds read low): 1.01
normalized growth (S. cerevisiae deletion strains, locus YFL029C, strain CAK1, active compounds read low): 1
normalized growth (S. cerevisiae deletion strains, locus YFR003C, strain YPI1, active compounds read low): 1.01
normalized growth (S. cerevisiae deletion strains, locus YFR019W, strain FAB1, active compounds read low): 0.955
normalized growth (S. cerevisiae deletion strains, locus YFR028C, strain CDC14, active compounds read low): 0.997
normalized growth (S. cerevisiae deletion strains, locus YGR040W, strain KSS1, active compounds read low): 0.979
normalized growth (S. cerevisiae deletion strains, locus YGR052W, strain FMP48, active compounds read low): 1.05
normalized growth [7]: 0.984
normalized growth (S. cerevisiae deletion strains, locus YGR092W, strain DBF2, active compounds read low): 0.988
normalized growth [8]: 0.811 and 1.12
normalized growth (S. cerevisiae deletion strains, locus YHR079C, strain IRE1, active compounds read low): 1.03
normalized growth (S. cerevisiae deletion strains, locus YHR082C, strain KSP1, active compounds read low): 1.24
normalized growth [9]: 0.983
normalized growth (S. cerevisiae deletion strains, locus YHR205W, strain SCH9, active compounds read low): 0.955
normalized growth (S. cerevisiae deletion strains, locus YIL147C, strain SLN1, active compounds read low): 1
normalized growth (S. cerevisiae deletion strains, locus YJL095W, strain BCK1, active compounds read low): 1.04
normalized growth (S. cerevisiae deletion strains, locus YJL128C, strain PBS2, active compounds read low): 1.01
normalized growth (S. cerevisiae deletion strains, locus YJL157C, strain FAR1, active compounds read low): 0.969
normalized growth (S. cerevisiae deletion strains, locus YJR016C, strain ILV3, active compounds read low): 0.997
normalized growth [10]: 0.98
normalized growth (S. cerevisiae deletion strains, locus YJR066W, strain TOR1 (second series), active compounds read low): 0.967
normalized growth (S. cerevisiae deletion strains, locus YJR066W, strain TOR1, active compounds read low): 1.23
normalized growth [11]: 0.988
normalized growth (S. cerevisiae deletion strains, locus YKL048C, strain ELM1, active compounds read low): 0.977
normalized growth (S. cerevisiae deletion strains, locus YKL067W, strain YNK1, active compounds read low): 0.999
normalized growth (S. cerevisiae deletion strains, locus YKL101W, strain HSL1, active compounds read low): 0.989
normalized growth (S. cerevisiae deletion strains, locus YKL190W, strain CNB1, active compounds read low): 0.985
normalized growth (S. cerevisiae deletion strains, locus YKL193C, strain SDS22, active compounds read low): 0.996
normalized growth (S. cerevisiae deletion strains, locus YKL203C, strain TOR2, active compounds read low): 1.06
normalized growth [12]: 0.792
normalized growth [13]: 0.991
normalized growth [14]: 0.831
normalized growth (S. cerevisiae deletion strains, locus YLR113W, strain HOG1, active compounds read low): 1.01
normalized growth (S. cerevisiae deletion strains, locus YLR133W, strain CKI1, active compounds read low): 0.949
normalized growth [15]: 0.838
normalized growth (S. cerevisiae deletion strains, locus YLR403W, strain SFP1, active compounds read low): 0.965
normalized growth (S. cerevisiae deletion strains, locus YML070W, strain DAK1, active compounds read low): 0.958
normalized growth [16]: 0.948
normalized growth (S. cerevisiae deletion strains, locus YMR001C, strain CDC5, active compounds read low): 1
normalized growth (S. cerevisiae deletion strains, locus YMR205C, strain PFK2 (second series), active compounds read low): 0.965
normalized growth [17]: 0.985
normalized growth [18]: 0.963
normalized growth (S. cerevisiae deletion strains, locus YMR277W, strain FCP1, active compounds read low): 0.988
normalized growth (S. cerevisiae deletion strains, locus YNL006W, strain LST8, active compounds read low): 0.994
normalized growth (S. cerevisiae deletion strains, locus YNL020C, strain ARK1, active compounds read low): 0.963
normalized growth [19]: 0.977
normalized growth (S. cerevisiae deletion strains, locus YNL161W, strain CBK1, active compounds read low): 0.973
normalized growth (S. cerevisiae deletion strains, locus YNL183C, strain NPR1, active compounds read low): 0.98
normalized growth (S. cerevisiae deletion strains, locus YNL207W, strain RIO2, active compounds read low): 1
normalized growth (S. cerevisiae deletion strains, locus YNL222W, strain SSU72, active compounds read low): 0.995
normalized growth [20]: 0.929
normalized growth (S. cerevisiae deletion strains, locus YNL307C, strain MCK1 (second series), active compounds read low): 0.963
normalized growth [21]: 0.988
normalized growth [22]: 0.964
normalized growth (S. cerevisiae deletion strains, locus YOL078W, strain AVO1, active compounds read low): 0.977
normalized growth (S. cerevisiae deletion strains, locus YOL136C, strain PFK27, active compounds read low): 0.952
normalized growth (S. cerevisiae deletion strains, locus YOR061W, strain CKA2, active compounds read low): 0.982
normalized growth (S. cerevisiae deletion strains, locus YOR119C, strain RIO1, active compounds read low): 1.04
normalized growth (S. cerevisiae deletion strains, locus YOR231W, strain MKK1, active compounds read low): 1.05
normalized growth (S. cerevisiae deletion strains, locus YOR329C, strain SCD5, active compounds read low): 1
normalized growth (S. cerevisiae deletion strains, locus YPL031C, strain PHO85, active compounds read low): 0.986
normalized growth [23]: 0.847
normalized growth (S. cerevisiae deletion strains, locus YPL153C, strain RAD53, active compounds read low): 0.992
normalized growth (S. cerevisiae deletion strains, locus YPL204W, strain HRR25, active compounds read low): 0.973
normalized growth (S. cerevisiae deletion strains, locus YPL209C, strain IPL1, active compounds read low): 0.994
normalized growth [24]: 0.949
normalized growth (S. cerevisiae deletion strains, locus YPL256C, strain CLN2, active compounds read low): 0.983
normalized growth (S. cerevisiae deletion strains, locus YPR025C, strain CCL1, active compounds read low): 1.01
normalized growth (S. cerevisiae deletion strains, locus YPR106W, strain ISR1, active compounds read low): 0.987
normalized growth (S. cerevisiae deletion strains, locus YPR111W, strain DBF20, active compounds read low): 0.986
normalized growth [25]: 0.832
normalized growth (S. cerevisiae deletion strains, strain NNK1, active compounds read low): 0.984
normalized growth (S. cerevisiae deletion strains, strain TSCII, active compounds read low): 0.986

O=S(=O)(O)C1CCNCC1
normalized growth (S. cerevisiae deletion strains, locus YAL040C, strain CLN3, active compounds read low): 0.981
normalized growth (S. cerevisiae deletion strains, locus YCL061C, strain MRC1 (second series), active compounds read low): 1
normalized growth (S. cerevisiae deletion strains, locus YDR363W, strain ESC2, active compounds read low): 0.943
normalized growth (S. cerevisiae deletion strains, locus YER002W, strain NOP16, active compounds read low): 1
normalized growth [11]: 1.01
normalized growth [18]: 0.997
normalized growth [26]: 0.991
normalized growth [19]: 1.02
normalized growth (S. cerevisiae deletion strains, locus YNL175C, strain NOP13, active compounds read low): 0.995
normalized growth (S. cerevisiae deletion strains, locus YNL197C, strain WHI3, active compounds read low): 0.995
normalized growth (S. cerevisiae deletion strains, locus YNL224C, strain SQS1, active compounds read low): 0.995
normalized growth (S. cerevisiae deletion strains, locus YOR083W, strain WHI5 (second series), active compounds read low): 0.993
normalized growth [24]: 1

CN1CCN(C=Nc2ncc(C(F)(F)F)cc2Cl)CC1
normalized growth [1]: 0.986
normalized growth [2]: 1.02
normalized growth [4]: 0.946
normalized growth [5]: 0.974
normalized growth [6]: 1.01
normalized growth [7]: 0.984
normalized growth [8]: 0.957
normalized growth [9]: 1.07
normalized growth (S. cerevisiae deletion strains, locus YJL187C, strain SWE1, active compounds read low): 1
normalized growth [10]: 0.996
normalized growth [11]: 0.989
normalized growth [12]: 0.976
normalized growth [13]: 0.996
normalized growth [14]: 0.949
normalized growth [15]: 0.995
normalized growth [16]: 1.01
normalized growth [17]: 1
normalized growth [18]: 0.999
normalized growth [26]: 1.01
normalized growth [19]: 0.991
normalized growth [20]: 0.975
normalized growth [21]: 0.978
normalized growth [22]: 1.02
normalized growth (S. cerevisiae deletion strains, locus YOL006C, strain TOP1, active compounds read low): 0.988
normalized growth [23]: 1.04
normalized growth [24]: 0.994
normalized growth [25]: 0.927
normalized growth [27]: 0.991

CN(/N=C\c1ccccc1)c1ncc(C(F)(F)F)cc1Cl
normalized growth [1]: 0.975
normalized growth [2]: 0.949
normalized growth [3]: 0.989
normalized growth [4]: 0.96
normalized growth (S. cerevisiae deletion strains, locus YDL134C, strain PPH21, active compounds read low): 0.988
normalized growth [5]: 0.897
normalized growth [6]: 0.938
normalized growth [7]: 0.934
normalized growth [8]: 0.392 (active)
normalized growth [9]: 0.905 (active)
normalized growth [10]: 0.99
normalized growth [11]: 0.921
normalized growth [12]: 0.89
normalized growth [13]: 0.953
normalized growth [14]: 0.775 (active)
normalized growth [15]: 0.88
normalized growth [16]: 0.929
normalized growth [17]: 0.978
normalized growth [18]: 0.99
normalized growth [19]: 0.984
normalized growth [20]: 0.949
normalized growth [21]: 0.974
normalized growth [22]: 0.89
normalized growth [23]: 0.901
normalized growth [24]: 1.02
normalized growth [25]: 0.907
normalized growth [27]: 0.98
